The results in this text go back to PubChem BioAssay (NCI).

The assay deals with MDA-MB-468 breast. Briefly: NCI-60 one-dose screen, 48 h (100 = growth as untreated, 0 = no growth, -100 = all killed). As to conditions: 10 µM unless noted.

Compounds without any hit were thinned out: in the full panel of roughly 83,000, 20% have a hit.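 Method: cells in 96-well plates; compound added at one concentration; 48 h incubation; percent growth measured; values under 10 scored active.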 A number with no mark means an inactive call. Active and inactive are the calls of the source.

With `Cc1[nH]c2ccc(F)cc2c1CCNC(=O)C1CCN(C(=O)c2ccc(-c3ccccc3)cc2)CC1`, the growth was 48.5%.

`COc1ccc(C/C(C)=C(/c2ccc(OCCN3CCCC3)cc2)c2ccc(OC(=O)NCc3ccccc3)cc2)cc1`: the growth was 78.9%.

`Nc1c(C(=O)Nc2c(Cl)cccc2Cl)sc2nc3c(cc12)CCCC3`: the growth is 82.3%.

As to `COc1cc(OC)cc(-c2ccc(-c3ccc(C(=N)N)s3)s2)c1`, the growth was -76.9% (active).

Turning to `COc1cc2c(cc1OC)-c1ccc3cc4c(cc3c1N(CCCN(C)C)C2)OCO4`, the growth was 22.3%.

Turning to `CCSc1nc(-c2ccc(F)cc2)c(C#N)c(=O)[nH]1`, the growth was 91.4%.

Consider `CC(C)N(CCNc1nc(C(Cl)(Cl)Cl)nc2cc(Cl)ccc12)C(C)C`, for which the growth is -50% (active).

As to `CN1CCN=C1c1ccc(NC(=O)c2ccc(C(=O)Nc3ccc(C4=NCCN4C)cc3)cc2)cc1`, the growth is 81.2%.

Turning to `COc1ccc(C(=O)c2cc(C)c(OC)c(C)c2)c(OC)c1O`, the growth is 20.4%.

Take `CC1CN=C(c2cccc(-c3ccc(-c4ccccc4)o3)c2)N1` (stereo not given): the growth is -35.5% (active).

In the case of `COc1c2occc2c(OC)c2c(=O)c(-c3cc(-c4ccc(F)cc4)c(C#N)c(N)n3)c(C)oc12`, the growth was 26.4%.

In the case of `CC1(C)CC2(C)CC(=O)C1C(C(=O)O)C2C(=O)O` (stereo not given), the growth was 114%.

For `Cc1nnc2c(Cc3ccccc3)nc3ccccc3n12`, the growth was 89.6%.

With `COc1cc(OC)c(C(=O)/C=C/c2ccc(C#N)cc2)c(OC)c1`, the growth was -6.07% (active).

Take `N#Cc1c(-c2ccccc2)nc(SCC(O)CN2CCOCC2)nc1N1CCOCC1` (stereo not given): the growth is 76.7%.
